Data published in PubChem BioAssay AID485347 (National Center for Advancing Translational Sciences (NCATS), 2010).
About 1,200 (0.35%) of roughly 340,000 compounds were called active. This is one part of a sample in which actives are shown more often than they occur.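 The calls were made as follows: active = potentiation over 3 SD above the plate norm (cut at about 30% in these data); inactive = the rest.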

Target: D(2) dopamine receptor (Homo sapiens) (UniProt P14416)
Test: HTS Assay for Positive Allosteric Modulators of the Human D2 Dopamine Receptor: Primary Screen for Potentiators; also: 0% is about no effect
Conditions: HEK293 T-REx D2, calcium flux, EC20 dopamine potentiation; at 10 µM; stronger effect = higher value
In short: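 Potentiation of an EC20 dopamine calcium response is measured in a force-coupled, tetracycline-inducible Hek293 Trex D2 line. Compound-only kinetic reads over 180 s flag agonists before dopamine addition.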

Sequence of D(2) dopamine receptor (Homo sapiens) (P14416 whole entry, looked up): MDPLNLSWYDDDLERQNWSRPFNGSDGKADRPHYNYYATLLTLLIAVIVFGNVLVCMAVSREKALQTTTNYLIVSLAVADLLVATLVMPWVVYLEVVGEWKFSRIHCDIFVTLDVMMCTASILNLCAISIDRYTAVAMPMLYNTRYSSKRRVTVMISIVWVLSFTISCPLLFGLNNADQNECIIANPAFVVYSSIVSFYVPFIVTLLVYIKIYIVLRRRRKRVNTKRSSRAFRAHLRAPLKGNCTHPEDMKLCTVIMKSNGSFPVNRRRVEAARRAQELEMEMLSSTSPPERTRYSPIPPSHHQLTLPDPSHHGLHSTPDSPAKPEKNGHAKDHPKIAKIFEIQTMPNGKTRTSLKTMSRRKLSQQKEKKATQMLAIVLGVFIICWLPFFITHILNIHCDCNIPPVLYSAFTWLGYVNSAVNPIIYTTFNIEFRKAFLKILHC

potentiation, inactive:
Nc1ncc(S(=O)(=O)Nc2ccc(OC(F)(F)F)cc2)cn1 -3.21%, COc1ccccc1CNCc1ccc(C(=O)O)s1 6.15%, Cc1ccc(-n2cnc3cc(C(=O)NCCC4=CCCCC4)ccc32)cc1Cl 9.63%, O=C(COC(=O)/C=C/c1ccc(S(=O)(=O)N2CCCCCC2)cc1)NCc1ccccc1Cl -11.9%, COc1cccc(NC(=O)C2C(c3ccccc3)C2(Cl)Cl)c1 (configuration not stated) -7.1%, CN1CCN(C2(CNC(=O)COc3ccc(C(C)(C)C)cc3)CCCCC2)CC1 -18.8%, CCS(=O)(=O)N1CCc2cc(C(=O)N3CCN(c4ccccc4OC)CC3)ccc21 3.69%, Cc1c(NC(=O)CSc2cccc3cccnc23)c(=O)n(-c2ccccc2)n1C 13.1%, COc1ccccc1NC(=O)c1oc2ccccc2c1NC(=O)COc1ccccc1OC -6.56%, COc1cc(OC)cc(C(=O)Nc2cc3nn(-c4ccccc4)nc3cc2Cl)c1 29.9%, O=C(CC12CC3CC(CC(C3)C1)C2)Nc1ccc2c(c1)COC2=O -3.01%, Cc1nc2ccccc2n1CC(=O)N/N=C/c1cccs1 0.665%, CCOC(=O)N1CCc2c(sc(NCc3cccc(F)c3)c2C(=O)Nc2ccccc2OCC)C1 -0.26%, Cc1ccc(NC(=O)CSc2nnc3[nH]c(=O)cc(C)n23)cc1Cl -5%, CCOC(=O)c1ccc(NC(=O)CCS(=O)(=O)c2ccc3c(c2)oc(=O)n3C)cc1 -4.33%, Cc1cc(F)ccc1NS(=O)(=O)c1ccc(-n2cccn2)cc1 -0.96%, Cc1ccc(C(=O)CSc2nc3ccccc3c(=O)n2N)o1 2.64%, O=C(Nc1nnc(C2CC(=O)N(c3ccc(Cl)cc3)C2)s1)c1ccco1 (configuration not stated) -13.1%, Cc1cn(C)c(CC(=O)NCc2ccccc2)c1C(=O)O 5.5%, CCc1cc2c(=O)n(-c3ccccc3)c(SCC(=O)O)nc2s1 -3.23%, CCc1ccc(NS(=O)(=O)c2ccc3[nH]cc(C(=O)NCCc4cccc(C)c4)c(=O)c3c2)cc1 -7.11%, CCOC(=O)c1ccccc1NC(=O)CCc1c(C)nc2c(c1C)c(=O)n(C)c(=O)n2C -0.581%, Cc1ccc(S(=O)(=O)NCCC(=O)Nc2cccc(S(N)(=O)=O)c2)cc1C -4.48%, CC(C)(C)c1ccc(C(=O)NCC(c2ccco2)S(=O)(=O)c2ccc(F)cc2)cc1 (configuration not stated) 2.19%, CC(=O)NS(=O)(=O)c1ccccc1 10.6%, CCOC(=O)CN1CCC(c2ccccc2)CC1 -9.51%, CCOC(=O)c1ccc(NC(=O)c2csc3c2CCCCC3)cc1 1.32%, COc1ccc(NC(C)=O)cc1NC(=O)CN1CCN(c2ccc(F)cc2)CC1 -0.119%, C=CCN1C(=O)C2(OCCCO2)c2cccc(Cl)c21 9.19%, Cc1cccc(N2CCN(S(=O)(=O)c3ccc4[nH]c5c(c4c3)CCCCC5)CC2)c1C 2.56%, CC(=O)NCCC(=O)Nc1cc(S(=O)(=O)N2CCCCC2)ccc1Oc1cccc(C)c1 -0.184%, CCOc1ccc(NC(=O)CC2C(=O)N(c3cccc(OC)c3)C(=O)N2C2CCCCC2)cc1 (configuration not stated) 2.76%, O=C(Nc1ccc(Br)cc1)c1cc2nc(-c3ccccc3)cc(-c3ccccc3)n2n1 -4.38%, O=C(NCc1cccc(Cl)c1)C1CCC(=O)N(C2CC2)C1 (configuration not stated) -9.09%, Cc1cccc(OCCCC(=O)Nc2ccc(S(=O)(=O)N3CCCC3)cc2)c1 9.5%

potentiation, active:
CC1CCN(c2nc3c(c(=O)[nH]c(=O)n3C)n2CCCc2ccccc2)CC1 45%, COc1ccc(C(C)=O)cc1CSc1nc2nc(C)cc(C)n2n1 34.5%, O=C(COc1ccc(Cl)cc1)N1CCN(c2cccc(C(F)(F)F)c2)CC1 35.5%, NS(=O)(=O)c1cccc(NC(=O)CC23CC4CC(CC(Br)(C4)C2)C3)c1 38.8%, CC(C)CCC(C)NC(=O)c1ccc2nccnc2c1 (configuration not stated) 36.8%, CC1=CC(C)(C)NC(=S)N1NC(=O)c1ccccc1Cl 35.1%, COc1ccc(C2=NOC(C(=O)NCc3ccco3)C2)cc1OC (configuration not stated) 32.1%
